Test [1] can be described thus: NFAT Signaling Pathway (AID 444).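 Further: carbachol stimulus at about its EC50 of 1 µM final; on the % scale 0 is the no-effect control and ±100 the full control effect.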 The settings on record: Jurkat NFAT-bla M1, carbachol, beta-lactamase ratio, 5 h. The method, boiled down:
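Jurkat cells carrying an NFAT-driven β-lactamase reporter and co-transfected muscarinic M1 receptor were treated with compound plus carbachol (1 uM final, an EC50 level) for 5 h at 37 °C. CCF4 loading followed for 1 h at RT; 460/530 nm ratio gave %activity.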

Test [2] can be described thus: Cell Viability - BJ (AID 421; calls by dose curve;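 further: potency means the concentration at half of the fitted maximal effect; cells exposed to compound for 40 hours at 37 °C before readout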). The settings on record: BJ fibroblast viability, qHTS. The essentials: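 Luminescent ATP signal (CellTiter-Glo, 20 min at room temperature) served as the read-out of viable BJ cells after 40 hours of compound treatment. Responses were scaled between DMSO and 100 uM tamoxifen, and AC50 values were obtained by Hill modeling.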
Test [3] in a line: Cell Viability - Jurkat (AID 426;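 active means dose-dependent loss of cell ATP signal giving a full or clear fitted curve, ranked by lower potency value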;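 further: potency means the concentration at half of the fitted maximal effect; cells exposed to compound for 40 hours at 37 °C before ATP read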). The settings on record: qHTS. The method, boiled down: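 Cells of the human T-cell leukemia line Jurkat (E6-1) are seeded at 5000 per well, treated with compound across a concentration range for 40 hours at 37 °C, then lysed with CellTiter-Glo; luminescence reports ATP.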
A general note: Quantitative high-throughput screening tests each substance at several concentrations.

Test [4] in a line: Cell Viability - HepG2 (AID 433; calls by dose curve;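 further: potency means the concentration at half of the fitted maximal effect; potency for ATP loss meaning cytotoxicity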). To be noted: qHTS. The method, boiled down: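 ATP luminescence (CellTiter-Glo) after 40 h compound exposure, 37 °C, HepG2, 1500 cells/well, complete medium. Normalized: DMSO = basal, 100 uM tamoxifen = 100% inhibition. AC50 via standard Hill equation.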
Test [5] in a line: Cell Viability - MRC5 (AID 434; calls by dose curve;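 further: potency means the concentration at half of the fitted maximal effect; potency reflects cytotoxicity seen as loss of intracellular ATP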). The settings on record: MRC5 lung fibroblast viability, qHTS. The method, boiled down:
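Decrease in intracellular ATP, quantified by luciferase light output, reflects compound toxicity toward MRC5 cells exposed for 40 hr in complete culture medium. Concentration-response curves, scaled between DMSO and 100 uM tamoxifen, gave AC50 values.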

Test [6] addresses Mitogen-activated protein kinase 10 (Mus musculus) (UniProt Q61831). Nature of the test: JNK3 AlphaScreen Assay (AID 530).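 Further: kinase came from lysate of stimulated human HepG2 cells; signal reports phosphorylation of biotinylated GST-cJun 1-79 at Ser73 with 10 µM ATP; on the % scale 0 is the no-effect control and ±100 the full control effect.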 The method, boiled down: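 Phosphorylation of biotinylated GST-cJun(1-79) at Ser73 is measured by AlphaScreen proximity luminescence. Enzyme is JNK3 in HepG2 lysates activated with interleukin-1beta and tumor necrosis factor alpha; ATP is 10 uM final.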
A short description of test [7]: Cell Viability - N2a (AID 540; active means well fitted curve in the direction sought with a large enough effect; an effect the other way counts as inactive or inconclusive;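 further: plate controls were DMSO alone for no effect and tamoxifen control for full effect; nearly all actives have a fitted effect of over 45% in size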). To be noted: N2a mouse neuroblastoma cell viability; activity change, negative = cytotoxicity: at 92.2 µM (top of the series). The method, boiled down:
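Cytotoxicity was scored as loss of cellular ATP in N2a cells, a mouse neuroblastoma line. Compounds are applied in a qHTS concentration series for 40 hr at 37 °C.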

Test [8] is described as follows: Cell Viability - HUV-EC-C (AID 542; active means well fitted curve in the direction sought with a large enough effect; an effect the other way counts as inactive or inconclusive; further: on the % scale 0 is the no-effect control and ±100 the full control effect; nearly all actives have a fitted effect of over 35% in size). The method, boiled down:
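Cells were seeded at 1000 per well and incubated 5 hr at 37 °C before compound addition. After 40 hr at 37 °C, CellTiter-Glo reagent was added for 20 min and luminescence read. AC50 values came from Hill-equation modelling.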

Test [9] is described as follows: Cell Viability - Hek293 (AID 427;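 active means compounds whose dose-response curve shows a full or clear partial loss of cell viability, called from curve shape rather than a numeric limit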;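 further: potency means the concentration at half of the fitted maximal effect; cells exposed to compound for 40 hours at 37 °C before reading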). To be noted: qHTS. The essentials: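 Luminescent ATP read-out (CellTiter-Glo, 20 min RT) after 40 hr compound exposure at 37 °C in complete medium. Signal normalized to DMSO (basal) and 100 uM tamoxifen (100% inhibition); concentration-response fitted with the standard Hill equation to give AC50.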
Test [10] can be described thus: Cell Viability - SK-N-SH (AID 435; calls by dose curve; further: potency means the concentration at half of the fitted maximal effect). To be noted: SK-N-SH neuroblastoma cell viability qHTS. The method, boiled down:
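CellTiter-Glo ATP luminescence, 20 min RT read; cells pre-plated 5 hr, compound 40 hr at 37 °C, 1500 cells/well, complete medium. Normalized DMSO = 0, 100 uM tamoxifen = 100% inhibition; Hill-fit AC50.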

Test [11] in a line: Cell Viability - H-4-II-E (AID 543; active means well fitted curve in the direction sought with a large enough effect; an effect the other way counts as inactive or inconclusive; further: nearly all actives have a fitted effect of over 35% in size; further: potency means the concentration at half of the fitted maximal effect). The method, boiled down: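 Cells seeded at 1500 per well and rested 5 hr; compounds added; 40 hr incubation at 37 °C; CellTiter-Glo added, 20 min at room temperature; luminescence read. Hill-equation fits gave AC50.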
A short description of test [12]: Cell Viability - Renal Proximal Tubule (AID 545; active means well fitted curve in the direction sought with a large enough effect; an effect the other way counts as inactive or inconclusive;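 further: 0% = DMSO only and -100% = 100 µM tamoxifen; nearly all actives have a fitted effect of over 40% in size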). The settings on record: renal proximal tubule cells viability, primary cells of rat origin; activity change, negative = cytotoxicity: at 91.7 µM (top of the series). The essentials: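 Rat kidney proximal tubule cells, freshly isolated; 1000 cells/well, 5 hr settle, compound 40 hr 37 °C. CellTiter-Glo 20 min RT, luminescence read. AC50 by standard Hill fit.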

Test [13] is described as follows: Cell Viability - NIH 3T3 (AID 541; active means well fitted curve in the direction sought with a large enough effect; an effect the other way counts as inactive or inconclusive;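 further: plate controls were DMSO alone for no effect and tamoxifen positive control for full effect; nearly all actives have a fitted effect of over 25% in size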). To be noted: NIH 3T3 cell viability, qHTS; activity change, negative = cytotoxicity: at 92.2 µM (top of the series). The essentials: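 Cells seeded at 1000/well, rested 5 hr at 37 °C, then dosed and incubated 40 hr at 37 °C. CellTiter-Glo added, 20 min room temperature, luminescence read. AC50 by Hill fit.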
Test [14] can be described thus: Cell Viability - SH-SY5Y (AID 544; active means well fitted curve in the direction sought with a large enough effect; an effect the other way counts as inactive or inconclusive; further: nearly all actives have a fitted effect of over 55% in size; further: potency means the concentration at half of the fitted maximal effect;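 on viability change, negative = cytotoxic: 0% = DMSO alone and -100% = 100 µM tamoxifen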). The settings on record: SH-SY5Y neuroblastoma cell viability; viability change, negative = cytotoxic: at 92.2 µM (top of the series). The method, boiled down:
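Cells were plated at 1500 per well and allowed 5 hr at 37 °C. Compounds were added across a concentration range and incubated 40 hr at 37 °C. CellTiter-Glo was added for 20 min at room temperature before luminescence reading.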

A short description of test [15]: Stat Signaling Pathway (AID 446).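 Further: ME-180 cervical cancer cells given 40 pM IL-6 alongside compound; SIE-controlled beta-lactamase reporter measured as 460/530 nm FRET emission ratio; on the % scale 0 is the no-effect control and ±100 the full control effect.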 The settings on record: ME-180 (cervical carcinoma) SIE beta-lactamase reporter, IL-6 stimulated, 5 h; at 17.2 µM (top of the series). The method, boiled down: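 Compound effects on IL-6-induced STAT reporter activity were measured in ME-180 cells. After overnight culture, cells were co-treated with 40 pM IL-6 for 5 hrs before beta-lactamase substrate loading at room temperature.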

“And” between values parts separate entries of the source, which are not always exact repeats. Equal values may be shown once. Results filed as inconclusive are left out. Unmarked numbers belong to inactive results. The source made the active and inactive calls. Unless noted, the call rests on the fitted dose curve; in most records, active means well fitted curve in either direction with a large enough effect (not every such curve was filed as active); inconclusive means small, poorly fitted or top-dose-only effect, or another doubt; inactive means flat fitted curve, though single readings scatter.

Turning to `CCC(NC(C)C)C(O)c1ccc(O)c(O)c1` (centres undefined), the activity change, negative = inhibition in test [1] (at 17.2 µM (top of the series)) was 3%.
With `C[C@]12CC[C@@H]3c4ccc(O)cc4CC[C@H]3[C@@H]1CC[C@@H]2O`, the Potency in test [2] is more than 92 µM; in [3], 25.8 µM (active); in [4], more than 92 µM; in test [5] it was more than 92 µM. Further, the result in [6] was inactive. Besides, the Potency entry in test [7] and in test [8] was “inactive” in each case.
As to `CC(C)NC[C@@H](O)COc1cccc2ccccc12`, the activity change, negative = inhibition in [1] (at 17.2 µM (top of the series)) is 5.75% and 5.85% and -11.9%; in [1] (at 38 µM (top of the series)) it was 4.84% and 0.806%. The compound was called inactive in [6].
On to `CN(C)/N=N/c1nc[nH]c1C(N)=O`, for which the Potency in test [2] was more than 92 µM; in [9] it was more than 92 µM; in test [4], more than 92 µM; in [5], more than 92 µM; in test [10] it was more than 92 µM; in [11], 25.1 µM (active). For the same compound, the compound was classed as inactive in test [6]. In addition, the Potency entry in test [7] and in test [8] was “inactive” each time. Besides, the activity change, negative = cytotoxicity in test [12] is -19.1%.
Regarding `CCCCCCC[N+](CC)(CC)CCCCc1ccc(Cl)cc1`, in [6], the call was inactive.
Turning to `COC1=CC(=O)C[C@@H](C)[C@]12Oc1c(Cl)c(OC)cc(OC)c1C2=O`, the Potency in [2] is more than 92 µM; in test [9], more than 92 µM; in test [4], more than 92 µM; in test [5], more than 92 µM; in test [11], 25.1 µM (active); in [14], 25.1 µM (active). The call in test [6] was inactive. Besides, the Potency entry in [7], in [13] and in [8] was “inactive” each time.
With `O=C1OC(c2ccc(O)cc2)(c2ccc(O)cc2)c2ccccc21`, the Potency in test [2], in test [9], in test [4], in test [5] and in test [10] was more than 92 µM throughout. The activity change, negative = inhibition in test [1] (at 17.2 µM (top of the series)) is -4.2%. The activity, negative = inhibition in test [15] was -16.8%. Moreover, the result in test [6] was inactive. Besides, the Potency entry in test [7], in test [13] and in test [11] was “inactive” each time.
On to `NCCCC[C@H](N[C@@H](CCc1ccccc1)C(=O)O)C(=O)N1CCC[C@H]1C(=O)O`, for which, in test [1] (at 17.2 µM (top of the series)), the activity change, negative = inhibition was -2.99%. Besides, in test [15], the activity, negative = inhibition is 4.58%. For the same compound, the compound was classed as inactive in test [6].
With `COc1ccc(CCN2CCC(Nc3nc4ccccc4n3Cc3ccc(F)cc3)CC2)cc1`, in test [15], the activity, negative = inhibition was -11% and -15.4%. In [6], the compound was classed as inactive.
Take `CCCCCCc1ccc(O)cc1O`: the Potency in test [2], in [3], in test [9], in test [4], in test [5] and in test [10] was more than 92 µM each time. Moreover, the compound was called inactive in test [6]. Besides, the Potency result in [8], in test [11] and in test [14] was “inactive” throughout. Moreover, the activity change, negative = cytotoxicity in test [12] was -9.26%.

These data come from PubChem BioAssay (NCATS).
